The structures appear in SMILES notation. About 14,000 (4.5%) of roughly 310,000 compounds showed an effect of 50% or more. The effect is printed as a negative number. The entries come from a sample that favours strong results as a whole.
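Also: peak tail current of the secondary pulse compared with the same well before compound.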

Chain of human ether-à-go-go-related gene (hERG) potassium channel (Q12809 whole entry, looked up): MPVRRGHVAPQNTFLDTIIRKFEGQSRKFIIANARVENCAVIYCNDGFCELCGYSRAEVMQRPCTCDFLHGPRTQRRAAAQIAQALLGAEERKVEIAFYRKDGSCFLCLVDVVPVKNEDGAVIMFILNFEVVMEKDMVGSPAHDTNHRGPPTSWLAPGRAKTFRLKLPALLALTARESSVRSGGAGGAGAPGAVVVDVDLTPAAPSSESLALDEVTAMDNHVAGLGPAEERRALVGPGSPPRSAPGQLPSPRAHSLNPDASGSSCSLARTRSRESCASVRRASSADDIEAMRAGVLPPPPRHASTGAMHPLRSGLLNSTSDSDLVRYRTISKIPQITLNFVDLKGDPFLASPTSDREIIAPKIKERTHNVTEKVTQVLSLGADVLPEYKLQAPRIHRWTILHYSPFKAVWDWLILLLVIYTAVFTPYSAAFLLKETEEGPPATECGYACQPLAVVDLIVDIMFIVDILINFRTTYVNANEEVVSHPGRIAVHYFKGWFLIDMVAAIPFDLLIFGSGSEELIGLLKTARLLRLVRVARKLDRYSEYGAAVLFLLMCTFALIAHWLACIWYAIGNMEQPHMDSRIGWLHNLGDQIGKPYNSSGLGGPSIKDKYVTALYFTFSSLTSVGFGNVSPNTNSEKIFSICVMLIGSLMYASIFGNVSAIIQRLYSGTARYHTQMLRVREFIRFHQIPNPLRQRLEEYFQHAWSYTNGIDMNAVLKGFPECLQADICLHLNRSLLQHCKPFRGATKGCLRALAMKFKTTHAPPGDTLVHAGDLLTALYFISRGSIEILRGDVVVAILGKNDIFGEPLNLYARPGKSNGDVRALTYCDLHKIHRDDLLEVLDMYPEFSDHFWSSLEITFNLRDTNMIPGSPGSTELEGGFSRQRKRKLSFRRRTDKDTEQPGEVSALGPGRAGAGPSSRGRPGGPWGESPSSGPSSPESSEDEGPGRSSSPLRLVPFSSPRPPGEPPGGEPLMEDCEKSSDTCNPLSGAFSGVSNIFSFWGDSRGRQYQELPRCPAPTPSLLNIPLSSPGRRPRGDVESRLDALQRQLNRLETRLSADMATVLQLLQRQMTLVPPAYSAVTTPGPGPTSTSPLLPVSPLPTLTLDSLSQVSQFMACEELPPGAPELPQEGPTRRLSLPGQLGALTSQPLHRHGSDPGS

This test concerns the target human ether-à-go-go-related gene (hERG) potassium channel (human, UniProt Q12809). In words: primary screen, population patch clamp on CHO cells stably expressing hERG; higher = less effect of the substance.
With `Cc1ccc(C)c(CN2CCC(CNC(=O)CCc3nnc4ccc(N5CCCCC5)nn34)CC2)c1`, the “hERG current change (%, negative = inhibition) at 10uM” value is listed as -30.3%.

On to `Cc1ccc(C2(c3noc(CN4CCOCC4)n3)CCCC2)cc1`, for which the “hERG current change (%, negative = inhibition) at 10uM” value was 17.3%.

As for `CCc1ccc(OCC(=O)N(Cc2cccs2)C2CCS(=O)(=O)C2)cc1` (stereo not drawn), the “hERG current change (%, negative = inhibition) at 10uM” value was determined as -47.8%.

`CCOc1ccc(S(=O)(=O)Nc2cccc(C(=O)NCCCn3ccnc3)c2)cc1`: the “hERG current change (%, negative = inhibition) at 10uM” value is 10.5%.

On to `Cc1cccn2c(=O)c3cc(C(=O)NCCc4ccccc4)c(=N)n(Cc4ccco4)c3nc12`, for which the “hERG current change (%, negative = inhibition) at 10uM” value was -74%.

For the molecule `O=C(NC(=S)NCCO)c1sc2ccccc2c1Cl`, the “hERG current change (%, negative = inhibition) at 10uM” value is on record as -0.142%.

On to `Cc1cc(O)ccc1N/C=C(\C#N)c1nc2ccccc2o1`, for which the “hERG current change (%, negative = inhibition) at 10uM” value is 10.2%.

Consider `CN1CCc2c(sc3c2C(=O)NC(c2ccccn2)N3)C1` (stereo not drawn), for which the “hERG current change (%, negative = inhibition) at 10uM” value was -1.35%.

Regarding `CCCN1C=CC(=CC=C(C#N)C#N)C=C1`, the “hERG current change (%, negative = inhibition) at 10uM” value stood at -3.42%.

Regarding `CCOc1ccc(NC(=O)CSc2nc(=O)n(Cc3cccnc3)c3c2CCC3)cc1`, the “hERG current change (%, negative = inhibition) at 10uM” value is on record as -8.74%.

`COCCN(C(=O)CCCC(=O)Nc1ccccn1)C(C(=O)NC1CCCCC1)c1ccc(C)cc1` (stereo not drawn): the “hERG current change (%, negative = inhibition) at 10uM” value was determined as -17.7%.

`O=C(c1ccc(-c2cccc(C(F)(F)F)c2)o1)N1CCN(c2ccccc2O)CC1`: the “hERG current change (%, negative = inhibition) at 10uM” value was determined as 17.1%.

`CNc1c([N+](=O)[O-])cnn1-c1ccc(C)cc1`: the “hERG current change (%, negative = inhibition) at 10uM” value is given as -2.24%.

Take `COc1ccc(CCNC(=O)CN2CCN(c3ccccc3Cl)CC2)cc1`: the “hERG current change (%, negative = inhibition) at 10uM” value is -19%.

Consider `O=[N+]([O-])c1ccc(-n2nncc2-c2ccc(Cl)cc2)cc1`, for which the “hERG current change (%, negative = inhibition) at 10uM” value is recorded as -72.7%.

Regarding `CC(C)CCNC(=O)/C=C/c1ccc(Br)cc1`, the “hERG current change (%, negative = inhibition) at 10uM” value is recorded as 0.187%.

With `Cc1cc(C)c(N=C2SCC(=O)N2Cc2ccco2)c(C)c1`, the “hERG current change (%, negative = inhibition) at 10uM” value is -14%.

Turning to `Cc1cc(C)cc(NC(=O)CSc2ccc(-c3cccs3)nn2)c1`, the “hERG current change (%, negative = inhibition) at 10uM” value is recorded as -52.2%.

`O=C(COC(=O)/C=C/c1ccc(OC(F)F)cc1)NCCN1C(=O)CSC1=O`: the “hERG current change (%, negative = inhibition) at 10uM” value is recorded as -60.8%.

For the molecule `CCn1cc(C(=O)NCCCOC)c(=O)c2cc(S(=O)(=O)N(C)C3CCCCC3)ccc21`, the “hERG current change (%, negative = inhibition) at 10uM” value stood at -23%.

On to `Cc1ccc(CS(=O)(=O)c2ccc(C(=O)N3CCN(c4ccccn4)CC3)cc2[N+](=O)[O-])cc1`, for which the “hERG current change (%, negative = inhibition) at 10uM” value is -43.9%.

Consider `Cc1sc2ncnc(N3CCOCC3)c2c1C`, for which the “hERG current change (%, negative = inhibition) at 10uM” value is -13.7%.

Turning to `COc1ccccc1CNC(=O)CN1CCC(NC(=O)c2ccccc2F)CC1.Cl`, the “hERG current change (%, negative = inhibition) at 10uM” value is -14.5%.

In the case of `Cc1ccccc1OCC(=O)NCC(C)(C)N1CCOCC1`, the “hERG current change (%, negative = inhibition) at 10uM” value is on record as 7.19%.

Consider `CC(=O)C[C@@H](O)CC(=O)[C@H]1OC(=O)CC/C=C\Cc2ccccc21`, for which the “hERG current change (%, negative = inhibition) at 10uM” value is reported as 14.4%.

As to `Cc1cccc(NC(=O)C(=O)C2C(=O)Nc3ccccc32)c1` (stereo not drawn), the “hERG current change (%, negative = inhibition) at 10uM” value is 4.05%.

Turning to `CCC(=O)Nc1ccc(OCc2nc3ccccc3s2)cc1`, the “hERG current change (%, negative = inhibition) at 10uM” value is 21.1%.

Turning to `COc1ccc2nc(N(CCN(C)C)C(=O)c3ccc(C(=O)c4ccccc4)cc3)sc2c1.Cl`, the “hERG current change (%, negative = inhibition) at 10uM” value is -39.2%.

In the case of `CC(=O)Nc1cccc(NC(=O)CSc2nnc(NC(=O)c3ccco3)s2)c1`, the “hERG current change (%, negative = inhibition) at 10uM” value is given as 4.45%.

`O=C1CCC(c2ccc3c(c2)CCC3)=NN1`: the “hERG current change (%, negative = inhibition) at 10uM” value stood at 17.3%.

In the case of `C=CCc1cc(OC)ccc1OCCOCCN1CCc2ccccc2C1.O=C(O)C(=O)O`, the “hERG current change (%, negative = inhibition) at 10uM” value is on record as -71%.

`CCCCn1c(CCNC(=O)CC)nc2ccccc21`: the “hERG current change (%, negative = inhibition) at 10uM” value was -11.2%.

On to `Cc1ccc(-n2nc(C)c(NS(=O)(=O)c3ccccc3)c2C)cc1C`, for which the “hERG current change (%, negative = inhibition) at 10uM” value came out at -16.9%.

As to `COc1cccc(C(=O)Nc2c(C)n[nH]c2C)c1`, the “hERG current change (%, negative = inhibition) at 10uM” value is listed as -0.143%.

For the molecule `O=C1CCC(=O)N1c1ccc(NC2CCN(Cc3ccccc3)CC2)c([N+](=O)[O-])c1`, the “hERG current change (%, negative = inhibition) at 10uM” value is 2.23%.

As to `CC(=O)c1sc(NC(=O)c2oc3ccc(F)cc3c2C)nc1C`, the “hERG current change (%, negative = inhibition) at 10uM” value is recorded as 0.318%.

Turning to `N#C/C(=C\c1ccc(F)cc1)C(=O)Nc1ccccn1`, the “hERG current change (%, negative = inhibition) at 10uM” value was 2.68%.

As for `Cn1c(N2CCN(C(=O)Nc3ccc(F)cc3)CC2)nc2ccccc21`, the “hERG current change (%, negative = inhibition) at 10uM” value was -55.8%.

Turning to `O=C(c1cc(COc2ccc(F)cc2F)on1)N1CCN(C2CCCC2)C(=O)C1`, the “hERG current change (%, negative = inhibition) at 10uM” value was -25.8%.

Take `O=C(NCCc1cccc(Cl)c1)c1cc([N+](=O)[O-])ccc1Cl`: the “hERG current change (%, negative = inhibition) at 10uM” value is -51%.

Turning to `CCN1CCN(CCNC(=O)c2ccc(CS(=O)(=O)c3ccccc3C)o2)CC1`, the “hERG current change (%, negative = inhibition) at 10uM” value is -1.23%.

As to `Cc1ccc2c(c1)-c1c(cnn1CC(=O)N(Cc1ccco1)C1CCCCC1)CO2`, the “hERG current change (%, negative = inhibition) at 10uM” value is -13%.

In the case of `CN1C(=O)C(=O)/C(=C(/O)c2ccc(Br)cc2)C1c1ccccc1F` (stereo not drawn), the “hERG current change (%, negative = inhibition) at 10uM” value is 8.71%.

Turning to `Cc1cccc(NC(=O)c2cc(C)nc3ccccc23)c1`, the “hERG current change (%, negative = inhibition) at 10uM” value came to 14.7%.

On to `CC1CCCN(C(=O)COC(=O)CNC(=O)c2ccc(Br)cc2)C1` (stereo not drawn), for which the “hERG current change (%, negative = inhibition) at 10uM” value is listed as -8.3%.

On to `CCC(=O)Oc1ccc(-c2cnc3ccccc3n2)cc1`, for which the “hERG current change (%, negative = inhibition) at 10uM” value stood at 13.5%.

Turning to `COc1ccc(CNC(=O)C2CCN(S(=O)(=O)c3ccc4c(c3)NC(=O)CO4)CC2)cc1`, the “hERG current change (%, negative = inhibition) at 10uM” value came out at 16.7%.

Turning to `N/C(=N\OC(=O)c1ccccc1)c1ccn[nH]1`, the “hERG current change (%, negative = inhibition) at 10uM” value is reported as -1.07%.

Regarding `Cc1ccc(S(=O)(=O)Nc2ccc(-n3c(C)nc4ccccc4c3=O)cc2)cc1`, the “hERG current change (%, negative = inhibition) at 10uM” value was -49.4%.

In the case of `CC(C)(Oc1ccc(Cl)cc1)C(=O)N(Cc1ccccc1)c1ccccn1`, the “hERG current change (%, negative = inhibition) at 10uM” value was -7.15%.

In the case of `COc1cc(OC)cc(C(=O)NC2CCCN(Cc3ccc(Cl)cc3)C2)c1` (stereo not drawn), the “hERG current change (%, negative = inhibition) at 10uM” value is on record as -37.1%.

For `CC1Sc2ccc(S(=O)(=O)N3CCC(C(=O)NCc4ccc(Cl)cc4)CC3)cc2NC1=O` (stereo not drawn), the “hERG current change (%, negative = inhibition) at 10uM” value was -5.58%.

`CCC(C)N(C)C1CCN(C(=S)Nc2cccc(SC)c2)CC1` (stereo not drawn): the “hERG current change (%, negative = inhibition) at 10uM” value is -45.8%.

Regarding `CCOc1ccccc1CN1CCN(CC2=Cc3cc(OC)ccc3OC2)CC1CCO` (stereo not drawn), the “hERG current change (%, negative = inhibition) at 10uM” value is given as -83.3%.

`O=C(O/N=C\c1ccc(N2CCCCC2)c([N+](=O)[O-])c1)c1ccc(Cl)cc1Cl`: the “hERG current change (%, negative = inhibition) at 10uM” value worked out at -1.17%.

As for `Brc1cccc(CNc2nc3ccccc3n2CCN2CCOCC2)c1`, the “hERG current change (%, negative = inhibition) at 10uM” value is -76.3%.

With `Cc1nc(-c2ccc(Cl)cc2)sc1C1(C)CC(c2ccc(C#N)cc2)=NO1` (stereo not drawn), the “hERG current change (%, negative = inhibition) at 10uM” value is reported as -29.2%.

Consider `O=C(O)C(=O)O.c1ccc(CN2CCC(N3CCC(N4CCCCCC4)CC3)CC2)cc1`, for which the “hERG current change (%, negative = inhibition) at 10uM” value is reported as 16.5%.

Turning to `Cc1ccc(Cn2c(=N)c(C(=O)NC3CCCCC3)cc3c(=O)n4ccccc4nc32)cc1`, the “hERG current change (%, negative = inhibition) at 10uM” value was -65.7%.

Take `Cc1ccc(C(C)C)c(OCCCN2C(=O)NC(C)(C)C2=O)c1`: the “hERG current change (%, negative = inhibition) at 10uM” value was -14.3%.

Source of the values: publication PMC4336329 (PLoS ONE, 2015).
